From PubChem BioAssay AID1508600 (Functional Genomics Laboratory (NCATS/FGL), 2020)
Screen size: about 53,000 sequences; about 3,700 (7%) were called active.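 The calls were made as follows: active = gene knockdowns whose robust z-score for IL-1 alpha signal is at least 2 or at most -2, so actives lie on both sides; inactive = the rest.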 The sample as a whole holds a higher share of actives than the screen did.

Test: Components of the Cytosolic LPS Sensing Pathway: Gene Identification via Genome-wide siRNA Screen;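 also: robust z of the log signal after scaling to non-targeting control siRNA wells of the plate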
Conditions: RAW264.7 macrophages, IL-1a HTRF, actives lie on both sides, screened at 100 nM (by protocol), cells primed 5 h with Pam3CSK4 first
How it was run: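 Mouse macrophage line RAW264.7 is transfected with siRNA (100 nM final), grown 48h, primed with TLR ligand Pam3CSK4 5 h and given intracellular LipidA 24 h. IL-1a in supernatant is read by HTRF and viability by luminescence.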

| Sequence | z-score |
| --- | --- |
| GGAAACAAAGUCAAUGUGGTT against Cnn1 | -0.522 (inactive) |
| GGACAAGAGGUACACAAACTT against Eif3d | 2.83 (active) |
| CCUACUCUCUAGAAAAGGATT against Olfr1006 | -1.76 (inactive) |
| GCAGAAGUUCAUUUUCCUATT against Olfr145 | 0.969 (inactive) |
| GGAGUGACAAAAAUGUCGGTT against Snx13 | -0.56 (inactive) |
| CCAGCUUUGGGAAAUACCGTT against Sertad1 | -2.39 (active) |
| GGACAACCGAAGUUUUAAUTT against E130308A19Rik | 0.0435 (inactive) |
| GGAUUUAUGGCAAGUUUCUTT against Ppp2r5e | 0.00387 (inactive) |
| GGGAUUUUUGAAACUGAAGTT against Glod4 | -2.78 (active) |
| GGAUGACUGAAUGAUGGGATT against Tcl1b5 | -2.15 (active) |
| GGUGUCUUUGCUCAGCUCATT against Lrfn4 | -2.93 (active) |
| GGAUUUAGCUAAGAGAGGGTT against Zmat3 | -0.125 (inactive) |
| GGAGACCUGAAUUUUUCAGTT against Tab2 | 0.469 (inactive) |
| GGUCUUCAGAAUCCUCAAUTT against Ap1g2 | -0.4 (inactive) |
| CCCGUUGCUUUAGAGCUCUTT against Dph2 | 0.912 (inactive) |
| GGUCUUUAGCAGAGAAAAUTT against Zfp420 | -0.201 (inactive) |
| GGAGAACCGUAACAACAACTT against Cacna1a | 0.692 (inactive) |
| GGUAUCGACCACAGAUCAUTT against Plxnd1 | 1.77 (inactive) |
| GGUCAUAGCAUCUACGGCUTT against Gm4793 | -0.11 (inactive) |
| GGGUCAAAGAGAAAAAAGUTT against Hoxa13 | -1.2 (inactive) |
| CCCGAACCUGUUGUCUGAATT against Ttc8 | -0.422 (inactive) |
| GGUUGCUGGAUGUCAUCUCTT against Hpn | -2.05 (active) |
| GGACUGCCUUAUGCUACGATT against Setd5 | -0.44 (inactive) |

| Sequence | z-score |
| --- | --- |
| CCUGAAACAUUCAGUGUCUTT against Apool | 0.293 (inactive) |
| GGAUAACCGCCAAUAAAAATT against Msantd3 | 0.255 (inactive) |
| CCUCAAGGAACUGAAUGCCTT against Olfr1320 | 0.0261 (inactive) |
| GGCAUUCAAACCUCUCGUGTT against Dcn | -0.921 (inactive) |
| CCAACCUCCCAUUCUGAAUTT against Ttc22 | 1.71 (inactive) |
| GGAAUGAAGUCUGUCUUCGTT against Zdhhc7 | 0.648 (inactive) |
| GGCAAAAAUGAGAAAGAGATT against Hebp2 | -0.643 (inactive) |
| GGAGGAAAAGGCUUUUCGATT against Ccdc70 | 1.04 (inactive) |
| GGUAGAUCAGUAAUAGUUATT against Glrb | 0.837 (inactive) |
| GGGAGAUUAAUCAAGAACUTT against Ccnc | 0.809 (inactive) |
| GAUGCUCUCUGCUCUGAGATT against C030016D13Rik | -0.0555 (inactive) |
| GGAUAUGGACUAUUCACGGTT against Dgat1 | -1.32 (inactive) |
| GGACAAGUUUGACUGUUACTT against Als2cl | 0.158 (inactive) |
| GGAUCCGAACAUCCUCAGGTT against Hr | -2.22 (active) |
| CCAGAUUAUCCGUUUAAACTT against Ube2e2 | 0.242 (inactive) |
| GGAUAAUUAUAGGAAGAGCTT against Ncapd3 | -0.507 (inactive) |
| GGACCUGUUUGAGCAGAGGTT against Eps8l2 | 0.539 (inactive) |
| GGCCUUCUCUGACUUUCUGTT against Zfp324 | -0.633 (inactive) |
| GGGACAAGUUCAUCUGAUATT against Rin1 | 2.06 (active) |
| GCCAAUGAACCGAUCUCUGTT against Ep400 | -2.13 (active) |
| GGGCUUCUUUGCCACACUUTT against Rho | 0.761 (inactive) |
| GGUUGUGGUCUUUGUUCUGTT against Olfr923 | -1.11 (inactive) |
| GCCAAUUGAGUCGUCUAUCTT against Rps6ka1 | 2.41 (active) |

| Sequence | z-score |
| --- | --- |
| GGAUUGAAAGCUACUCGUGTT against Maf1 | 0.533 (inactive) |
| GACUCUUGUCCCAAGUGUUTT against Bloc1s4 | 0.144 (inactive) |
| GGGUCCCAAACAAUAACUUTT against Aebp1 | 1.7 (inactive) |
| GGUAUCUGUGUGACUUCACTT against Pgpep1 | 3.63 (active) |
| GGAUAAUGCUCCAUCAUAGTT against Nab1 | -0.419 (inactive) |
| GCGGUUUCGAACAAUCACGTT against Rab8a | -2.4 (active) |
| CGUAUACUGUGAUUGAUAUTT against Lcn5 | -0.647 (inactive) |
| GGGCAUCAGCAUUUGGUCATT against Med1 | 0.698 (inactive) |
| GCUGGAAGAAAACUUCUAUTT against Jade2 | 2.49 (active) |
| GCCAGUGGAUGUUCAGAAUTT against Ccdc73 | 0.019 (inactive) |
| GGAAGACAACUGUUGUGGCTT against Dagla | -0.54 (inactive) |
| GGAAGAAGCAGCAAGAAGATT against Ttc39b | -2.16 (active) |
| CGCGGAGGUCUCUCUUAUUTT against Prss39 | 2.22 (active) |
| GGUUUGUUGUUGUUUUUGGTT against Vezt | 0.44 (inactive) |
| GGAAAGAGAUUCUCUUCUATT against Nsun2 | -1.2 (inactive) |
| GGACAUCGGAUUCUACACCTT against Psg19 | 0.531 (inactive) |
| GGUCAAAGAACAAAAAGAATT against Muc13 | -0.176 (inactive) |
| GGAGGAGAGAACAAAAUGUTT against Itgb1bp2 | 0.839 (inactive) |
| GCUUAAUGCCUUGAAACGATT against Tsg101 | 1.9 (inactive) |
| CGAAGCUCAACAGAUUCCUTT against Prl7a2 | -0.278 (inactive) |
| GGAUGAAGACCCAUAUGUGTT against Ap1b1 | -0.287 (inactive) |
| GGAAGAUACUAAUAGAGUATT against Enpep | -0.00304 (inactive) |
| GGCAACAUGGUGAUCAUCGTT against Olfr323 | -0.461 (inactive) |
